Consider 18 compounds from PubChem BioAssay (NCATS).

Records with an inconclusive call do not appear. A number with no mark means an inactive call. Active and inactive are the calls of the source. The call rests on the fitted dose curve; in most records, active means well fitted inhibition curve with a large enough effect; inconclusive means small, poorly fitted or top-dose-only effect; inactive means flat fitted curve, though single readings scatter. Where a SMILES comes first, the peptide text is derived from it.
On the % scale 0 is the no-effect control and ±100 the full control effect.

A short description of this assay: P-glycoprotein substrates identified in KB-8-5-11 adenocarcinoma cell line, qHTS therapeutic library screen (AID 1346987). Further: nearly all actives have a fitted effect of over 65% in size. The settings on record: KB-8-5-11 (P-gp overexpressing) viability, CellTiter-Glo, 72 h; series mostly up to 44.5 µM; activity change, negative = cytotoxicity: at the top concentration. Summed up: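 Human cervical adenocarcinoma KB-8-5-11 cells, selected in colchicine to over-express P-gp and assayed without it, were exposed for 72 h to titrated compounds. An ATP-based luminescent viability signal gave AC50.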
Regarding `COc1ccc(CCC(=O)O)c(O[C@@H]2O[C@H](CO)[C@@H](O)[C@H](O)[C@H]2O)c1`, the “activity change, negative = cytotoxicity” value is 7.21%.

In the case of `CC1(C)CCC2(C(=O)O)CCC3(C)C(=CCC4C5(C)CCC(O)C(C)(CO)C5C(O)CC43C)C2C1` (stereo not drawn), the “outcome” value is “inactive [at 17.3 µM]”.

In the case of `C[C@@H]1CC[C@]2(C(=O)O)CC[C@]3(C)C(=CCC4[C@@]5(C)C[C@@H](O)[C@H](O)[C@@](C)(CO)C5CC[C@]43C)C2[C@H]1C` (stereo partly drawn), the “outcome” value is “inactive [at 17.3 µM]”. Regarding `CSCC[C@H](NC(=O)[C@H](CO)NC(=O)[C@H](CCC(=O)O)NC(C)=O)C(=O)N[C@H](C=O)CC(=O)O` (Ac-ESMD-aldehyde), the activity change, negative = cytotoxicity is 5.02% [at 9.29 µM]. In the case of `O=C(O)Cn1nnc(-c2ccc(CN(CCCCOc3ccc(CN4CCCC4)cc3)CCc3ccccc3)cc2)n1`, the “activity change, negative = cytotoxicity” value is 4.22%. For the compound `CC1=CC(=O)CC(C)(C)C1CCC(C)O[C@@H]1O[C@H](CO)[C@@H](O)[C@H](O)[C@H]1O` (stereo partly drawn), the “activity change, negative = cytotoxicity” value was 8.85%. For `COc1cc(C(=O)OCC2=CCC3C(C(=O)O)=COC(O[C@@H]4O[C@H](CO)[C@@H](O)[C@H](O)[C@H]4O)C23)ccc1O` (stereo partly drawn), the “outcome” value is “inactive [at 17.3 µM]”. On to `C=C1CCC[C@]2(C)CC[C@@](O)(C(=C)C(=O)O)C[C@@H]12`, for which the “activity change, negative = cytotoxicity” value is -12.1%. Still for that read-out and setting: as for `O=C(NC1CCN(CC(F)(F)F)CC1)c1ccc(-c2cccc(F)c2)nc1`, the figure is -16.9%.

`C[C@]12CCC[C@](C)(C(=O)O)C1[C@@H](O)[C@@H](O)C13CC(CCC12)C(CO)(O[C@@H]1O[C@H](CO)[C@@H](O)[C@H](O)[C@H]1O)C3` (stereo partly drawn): the “outcome” value is “inactive [at 17.3 µM]”.

For the compound `C/C1=C\CC(C)(C)/C=C/C/C(C(=O)O)=C/CC1`, the “activity change, negative = cytotoxicity” value was -18.5%. On the same count and under the same terms, as for `CC1C(=O)OCC2=CC[N+]3([O-])CCC(OC(=O)C(C)(O)C1(C)O)C23` (stereo not drawn), the figure is 8.19%. Consider `O=C(OCC(O)CO[C@@H]1O[C@H](C(=O)O)[C@@H](O)[C@H](O)[C@H]1O)c1ccccc1` (stereo partly drawn), for which the compound was classed as inactive. On to `COc1ccc(C(=O)NCc2cc(C(C)C)no2)cc1OC1CCN(C)CC1`, for which the outcome was inactive. As for `CS(=O)(=O)c1ccccc1N1CCN(c2nc3c(c(=O)[nH]2)CSCC3)CC1`, the “activity change, negative = cytotoxicity” value was 5.4%. The same measure, in the same setting: the value for `COc1cc([C@H]2OC[C@](O)(Cc3ccc(O[C@@H]4O[C@H](CO)[C@@H](O)[C@H](O)[C@H]4O)c(OC)c3)[C@@H]2CO)ccc1O` was 1.08% [at 17.3 µM]; that for `C[C@@H]1O[C@@H](O[C@H]2[C@@H]3C=CO[C@@H](O[C@@H]4O[C@H](CO)[C@@H](O)[C@H](O)[C@H]4O)[C@@H]3[C@@]3(CO)O[C@@H]23)[C@H](OC(=O)/C=C/c2ccc(O)cc2)[C@H](O)[C@H]1O` was 2.42% [at 17.3 µM]. For the compound `Cc1cn2cc(CC(=O)N3CCC4(CC3)CN(Cc3ccc(-n5nccn5)cc3Cl)C4)nc2s1`, the “activity change, negative = cytotoxicity” value is -24.5%.
